ssDAF12 agonist – S. stercoralis DAF-12 activation, primary screen | HEK293 ssDAF-12/GRIP1 lit1-tk-luc reporter, luminescence; % of 3 µM dafachronic acid response | activation, % at 6.8 µM | 370,000 tested, 1% active | AID 652126;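 active means activation above the mean over all tested compounds plus 3 SD, cut at about 0.9% in these data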
hgDAF-12 ag – hgDAF-12 agonism, primary luciferase screen; HEK293 GAL4-hgDAF12 UAS-luciferase reporter, agonist luminescence; normalized to butyrate control; activation, % at 6.8 µM; 370,000 tested, 1.8% active;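 active means activation above a cutoff set at the mean of all screened compounds plus 3 SD, cut at about 10% in these data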
DAX1 inh-1 – inhibits human nuclear receptor DAX1. P51843. HEK293 Gal4-DAX1 luciferase reporter, luminescence. inhibition, % at 6.75 µM. 340,000 tested, 0.99% active;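 active means inhibition above the mean over all tested compounds plus 3 SD, cut at about 4.2% in these data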;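 further: inhibition shows as a rise in luminescence from relieved DAX1 repression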
Target sequence (P51843 207-470 limits assumed): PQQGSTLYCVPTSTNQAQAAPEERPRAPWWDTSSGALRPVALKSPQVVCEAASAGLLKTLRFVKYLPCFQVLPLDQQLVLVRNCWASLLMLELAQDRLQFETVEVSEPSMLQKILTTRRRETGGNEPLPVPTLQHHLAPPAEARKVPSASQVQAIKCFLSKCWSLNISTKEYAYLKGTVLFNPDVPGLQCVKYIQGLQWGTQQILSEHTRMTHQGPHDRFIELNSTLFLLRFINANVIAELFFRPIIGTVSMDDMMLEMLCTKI
DAX1 inh-2 – DAX1 (NR0B1) inhibition, primary screen. HEK293T StAR-luciferase reporter, SF-1/DAX-1 repression relief. inhibition, % at 6.8 µM. 370,000 tested, 1.1% active. AID 652010;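 active means inhibition above the mean over all tested compounds plus 3 SD, cut at about 3.6% in these data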;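 further: higher inhibition means more luminescence from relief of DAX-1 repression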
hcDAF12 agonist – activators of H. contortus DAF-12 nuclear receptor; HEK293 hcDAF-12 lit1-tk-luc reporter, luminescence; 0% DMSO, 100% Δ7-dafachronic acid; activation, % at 6.8 µM; 370,000 tested, 1.4% active; AID 652067;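 active means activation above the mean of all tested compounds plus 3 SD, cut at about 5.5% in these data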
Large screens that a line does not name were inactive. Rows were chosen to be rich in hits. Some 4.1% of all compounds tested hit in one or more screens of this group.

COc1ccccc1CNS(=O)(=O)c1ccc(F)cc1Br	none (no result: DAX1 inh-1)
Cc1csc(NS(=O)(=O)c2cccc([N+](=O)[O-])c2)n1	DAX1 inh-1 6.1
CCC(=O)Nc1cccc(-c2nnc(-c3cccc(NC(=O)CC)c3)o2)c1	none
CC(C)n1nnnc1C1c2ccccc2C(=O)N1CCc1ccccc1F (centres undefined)	hgDAF-12 ag 15.1, hcDAF12 agonist 5.7 (no result: DAX1 inh-1)
COc1ccc(S(=O)(=O)NCc2ccncc2)cc1NC(=O)c1ccccc1	none
N/C(=N\OC(=O)c1ccccc1[N+](=O)[O-])c1ccccn1	hgDAF-12 ag 10
O=C(COC(=O)c1ccccc1)NC12CC3CC(CC(C3)C1)C2	none
COc1ccccc1CCNC(=O)C1CC(=O)N(c2ccccc2F)C1 (centres undefined)	none
O=C(NCc1ccccn1)c1ccc(NC(=O)c2ccco2)cc1	ssDAF12 agonist 1.3
Cc1cnc(C(=O)Nc2nnc(C3CC3)s2)cn1	none
Cc1cc(C)c2cc(C(=O)N3CCC(C(=O)c4ccc(F)cc4)CC3)[nH]c2c1	none
Cc1cccc(NC(=O)COC(=O)Cc2c[nH]c3ccccc23)c1C	none
CCn1c(=O)c2cc(C(=O)Nc3ccc(OC)cc3OC)sc2c2ccccc21	DAX1 inh-1 4.2
CN(C)CCSc1nnc2[nH]c3ccccc3c2n1	ssDAF12 agonist 1.1
C#CCOCC1CN(c2ccccc2)C(=O)O1 (centres undefined)	DAX1 inh-1 4.2
COC(=O)c1ccc2nc(-c3cccc(Br)c3)c(Cc3ccccc3)n2c1	none (no result: DAX1 inh-1)
CCC(CO)Nc1ccn2nc(-c3cccc(Cl)c3)cc2n1 (centres undefined)	hgDAF-12 ag 13, DAX1 inh-2 3.9 (no result: DAX1 inh-1)
CC(=O)Oc1ccc(-c2cccc(C(=O)NCCCO)c2)cc1	none
COc1cc2c3c(cccc3c1)C(=O)N(CCN1CCCC1)C2=O	DAX1 inh-1 8.7
COC(=O)[C@H](C(C)C)N(CCc1cn(CC2CCCCC2)nn1)S(=O)(=O)c1ccc(F)cc1Br	none (no result: DAX1 inh-1)
COC(=O)C1=C(C)N(CC(C)C)C(=S)NC1c1cccc(F)c1 (centres undefined)	ssDAF12 agonist 1.0 (no result: DAX1 inh-1)
c1ccc(-c2nc(NCc3cccnc3)c3oc4ccccc4c3n2)cc1	hcDAF12 agonist 6.3
CCCN(CCC)CCNC(=O)c1cc2c(=O)n(CC)c3ccccc3c2s1	DAX1 inh-1 4.6
N/C(=N\OC(=O)c1ccccc1[N+](=O)[O-])c1cccnc1	none
O=C(NNC1=C(C(=O)C(F)(F)F)CCC1)c1cccc(Cl)c1	hgDAF-12 ag 12.9, DAX1 inh-1 5.2
COc1ccc(C2Nc3ccccc3C(=O)N2Cc2ccccc2)cc1CN1CCOCC1 (centres undefined)	none
O=C(Nc1ccn(Cc2ccc(Cl)cc2)n1)c1ccccc1	none
NC(=O)c1cnc(Cc2c[nH]c3ccccc23)c(I)c1	ssDAF12 agonist 0.9 (no result: DAX1 inh-1)
CCOc1ccc(CCNC(=O)COC(=O)COc2ccc(Cl)cc2)cc1OCC	DAX1 inh-2 3.8
COc1cccc(C(=O)N/N=C(\C)c2ccc(NC(=O)Cc3ccccc3)cc2)c1OC	DAX1 inh-2 3.8
COC(=O)c1cc(-c2ccc(OC)cc2)n[nH]1	hgDAF-12 ag 11
CCOC(=O)C1(C)CCCCN1C(=O)c1cccnc1 (centres undefined)	none (no result: DAX1 inh-1)
COc1cc(C(=O)N/N=c2/sc3ccccc3n2C)cc(OC)c1OC	none
CCCOc1ccc(-c2nnc(-c3ccco3)o2)cc1	hgDAF-12 ag 11, DAX1 inh-2 3.7
CC(NC(=O)CSc1ncccc1C(=O)O)C1CC2CCC1C2 (centres undefined)	DAX1 inh-1 5.1
O=C(Nc1ccc(F)cc1)C(c1cccc(F)c1)N1CCN(Cc2c(F)cccc2Cl)CC1 (centres undefined)	none (no result: DAX1 inh-1)
O=C(CNS(=O)(=O)c1cc2ccccc2s1)N1CCN(c2ccccn2)CC1	none (no result: DAX1 inh-1)
COc1ccc(CC(=O)Nc2cc3oc4ccccc4c3cc2OC)cc1	hgDAF-12 ag 12
CCN(CC)S(=O)(=O)c1ccc2c(c1)nc(-c1ccccn1)n2C	hcDAF12 agonist 6.2
O=C(Cn1nc(C(=O)O)c2ccccc2c1=O)Nc1ccc(Br)cc1	ssDAF12 agonist 1.1
COc1ccc(NC(=O)CN(C)C(=O)c2ccc3c(c2)OCCO3)cc1	none
Cc1ccc(S(=O)(=O)N2CCC(C(=O)Nc3nnc(-c4ccc(F)cc4)s3)CC2)cc1	hcDAF12 agonist 6.5
CC(C)NC(=O)C1C(c2ccc(C(F)(F)F)cc2)=Nc2ccccc2N1C(=O)c1cccc2ccccc12 (centres undefined)	ssDAF12 agonist 1.1 (no result: DAX1 inh-1)
COc1ccc2ccc(OC)c(/C=N/n3cnnc3)c2c1	none
Cc1cc2nc(-c3ccc(NC(=O)C(C)C)cc3)oc2cc1C	ssDAF12 agonist 1.0, hgDAF-12 ag 11, DAX1 inh-2 3.7
CCOc1ccc(C(=O)N/N=C/c2ccc(SC)cc2)cc1	none
CC1CCCN(S(=O)(=O)c2coc(C(N)=O)c2)C1 (centres undefined)	DAX1 inh-1 5.1
O=C(Nc1cc(C(F)(F)F)ccc1N1CCOCC1)c1cccs1	DAX1 inh-1 4.6
O=C1CC(C(=O)Nc2ccccc2)S/C(=N\NC(=O)c2ccccc2Cl)N1 (centres undefined)	DAX1 inh-1 4.3
O=C(NC1CCCCCC1)c1ccc(=O)n(Cc2ccccc2)n1	DAX1 inh-1 4.5
CCOC(=O)[C@]12CCCC=C1N(CCCOC)C(=O)[C@@H]2CC(=O)NCCc1ccccc1OC	none (no result: DAX1 inh-1)
Cc1ccc2c(c1)c(-c1csc(N)n1)c(C)n2C	ssDAF12 agonist 1.6
C[C@@H]1CN([C@@H](C)CO)C(=O)c2cccc(NC(=O)Nc3cccc4ccccc34)c2O[C@H]1CN(C)S(=O)(=O)c1ccc2c(c1)OCCO2	none (no result: DAX1 inh-1, DAX1 inh-2)
CCCCn1cnc2c(oc3ccccc32)c1=O	hgDAF-12 ag 12
COC(=O)C1(C(=O)OC)C[C@H](/C=C/c2ccccc2)N(Cc2ccccc2OC)[C@@H]1c1ccccc1	DAX1 inh-2 3.9 (no result: DAX1 inh-1)
CC(=O)NC1(c2ccccc2)CCN(c2cc(C)nc(-c3ccccc3)n2)CC1	ssDAF12 agonist 7.3
CC(C)(C)C1CCC(=NNC(=S)Nc2cccnc2)CC1 (centres undefined)	ssDAF12 agonist 3.8
O=C(Cn1cnc2ccccc2c1=O)c1ccc2c(c1)OCCO2	hgDAF-12 ag 11
CC(OC(=O)[C@H](C)N=C1NS(=O)(=O)c2ccccc21)C(=O)Nc1ccc(F)c(F)c1F (some centres undefined)	none
COCCN(C(=O)CCC(=O)Nc1ccccn1)C(C(=O)NCCC(C)C)c1ccc(C)cc1 (centres undefined)	none
COC(=O)[C@]1(CC(C)C)NC=C(C(=O)c2ccccc2)[C@@H]1c1cccs1	none (no result: DAX1 inh-1)
COc1ccc(C(=O)NNC(=O)CNC(=O)C2CCCCC2)cc1	none
CC(COc1ccccc1C#N)CN1CCC(C(O)(c2ccccc2)c2ccccc2)CC1 (centres undefined)	none (no result: DAX1 inh-1)
Cc1ccnc2nc(C(=O)OCC(=O)c3ccc(NC(=O)CC(C)C)cc3)nn12	DAX1 inh-1 5.5
c1cncc(CSc2ccc(-c3ccc4c(c3)OCO4)nn2)c1	hcDAF12 agonist 5.6
N/C(=N\OC(=O)c1ccc2ccccc2c1)c1ccccn1	none
O=C(NCCSc1c[nH]c2ccccc12)c1ccco1	hcDAF12 agonist 5.9

Screening data from PubChem BioAssay.
